# Laboratory results: PubChem BioAssay (NCI)
# About 79,000 compounds went through this panel and 15% of them were active in at least one assay; those are over-represented in the sample as a whole. Unmarked numbers belong to inactive results. Active and inactive are the calls of the source. Rule as the data show it: active = growth inhibition above about 70%; inactive = the rest.
# Key:
# [1] = NCI Yeast Anticancer Drug Screen. Data for the rad52 strain (AID 147);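 also: 0% = growth of vehicle-treated control cultures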; details: S. cerevisiae rad52 mutant growth inhibition, hits give high values
# Procedure, shortened: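 Genetically altered yeast (DNA damage repair defect) treated with compound; inhibition calculated relative to vehicle.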
# [2] = NCI Yeast Anticancer Drug Screen. Data for the wt1 strain (AID 149);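 also: 0% = growth of vehicle-treated wt1 cultures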; details: S. cerevisiae wt1 strain (SPY 50644) growth inhibition, hits give high values
# Procedure, shortened: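 Measured: growth of wt1 yeast under compound versus vehicle treatment, reported as inhibition.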
# [3] = NCI Yeast Anticancer Drug Screen. Data for the rad50EPP+ strain (AID 151);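 also: 0% = growth of vehicle-treated control cultures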; details: S. cerevisiae rad50 mutant strain, hits give high values
# Procedure, shortened: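 Strain rad50EPP+; compound exposure; % growth inhibition vs vehicle.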
# [4] = NCI Yeast Anticancer Drug Screen. Data for the mgt1 strain (AID 153); details: S. cerevisiae mgt1 mutant growth inhibition, hits give high values
# Procedure, shortened: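 Read-out: yeast growth inhibition vs vehicle control. Strain mgt1, drawn from a panel altered in DNA damage repair or cell cycle control.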
# [5] = NCI Yeast Anticancer Drug Screen. Data for the rad50 strain (AID 155);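 also: 0% = growth of vehicle-only cultures of the same strain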; details: S. cerevisiae rad50 strain growth inhibition, hits give high values
# Procedure, shortened: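 Growth of the mutant yeast was measured after compound exposure and referenced to vehicle-treated cultures.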
# [6] = NCI Yeast Anticancer Drug Screen. Data for the mec2-1 strain (AID 157); details: S. cerevisiae mec2-1 strain, hits give high values
# Procedure, shortened: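 Cells of the genetically defined mec2-1 yeast strain are incubated with test compound. Inhibition of growth is calculated against vehicle-treated controls.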
# [7] = NCI Yeast Anticancer Drug Screen. Data for the rad14 strain (AID 159);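 also: 0% = growth of vehicle-treated control cultures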; details: S. cerevisiae rad14 strain growth inhibition, hits give high values
# Procedure, shortened: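 Here, inhibition of yeast growth was measured after compound exposure, using a strain with a genetic defect in DNA damage repair and vehicle-treated cultures as the reference.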
# [8] = NCI Yeast Anticancer Drug Screen. Data for the sgs1 mgt1 strain (AID 161);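 also: 0% = growth of cultures given vehicle only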; details: S. cerevisiae sgs1 mgt1 strain, hits give high values
# Procedure, shortened: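 Genetically altered yeast, compound exposure, growth inhibition relative to vehicle.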
# [9] = NCI Yeast Anticancer Drug Screen. Data for the CLN2oe strain (AID 163);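 also: 0% = growth of vehicle-only control cultures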; details: S. cerevisiae CLN2oe strain, hits give high values
# Procedure, shortened: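 Strain altered in cell-cycle control, incubated with compound; growth compared to solvent-treated controls.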
# [10] = NCI Yeast Anticancer Drug Screen. Data for the cln2 rad14 strain (AID 165);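 also: 0% = growth equal to vehicle treated cultures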; details: S. cerevisiae cln2 rad14 strain, hits give high values
# Procedure, shortened: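 The screen exposed genetically defined yeast (cln2 rad14) to test compounds and scored growth inhibition relative to vehicle-treated controls.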
# [11] = NCI Yeast Anticancer Drug Screen. Data for the bub3 strain (AID 167); details: S. cerevisiae bub3 mutant strain, hits give high values
# Procedure, shortened: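 Whole-cell yeast assay. The mutant strain was incubated with compounds, and growth inhibition was determined by comparison with vehicle-treated cells.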
# [12] = NCI Yeast Anticancer Drug Screen. Data for the wt2 strain (AID 169);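 also: 0% = growth of vehicle-treated yeast cultures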; details: S. cerevisiae wt2 strain growth inhibition, hits give high values
# Procedure, shortened: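 Steps: yeast strain treated with compound; growth recorded; inhibition calculated relative to cultures given vehicle alone.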
# [13] = NCI Yeast Anticancer Drug Screen. Data for the mlh1 strain (AID 171);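 also: 0% = growth of vehicle-treated control cultures of the same strain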; details: S. cerevisiae mlh1 strain growth inhibition, hits give high values
# Procedure, shortened: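 Yeast screen: mutant strain plus compound, growth scored against vehicle control wells.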
# [14] = NCI Yeast Anticancer Drug Screen. Data for the sgs1 strain (AID 173);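 also: 0% = growth of vehicle-only control cultures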; details: S. cerevisiae sgs1 mutant, hits give high values
# Procedure, shortened: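 Inhibition of yeast growth served as the measure. The mutant strain was treated with each compound, and growth was normalised to cultures receiving vehicle alone.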
# [15] = NCI Yeast Anticancer Drug Screen. Data for the mlh1 rad18 strain (AID 175); details: S. cerevisiae mlh1 rad18 strain growth inhibition, hits give high values
# Procedure, shortened: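 Compound-treated yeast growth, normalised to vehicle controls. Strain bears defined DNA repair mutations.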
# [16] = at 5.0 µM (retest, dose inferred, filed as 0.5)
# [17] = at 50.0 µM (retest, dose inferred, filed as 5.0)
compound,measurement,setting,value
Cc1[nH]c2ccccc2c1C(c1ccc(N)cc1)c1c(C)[nH]c2ccccc12,growth inhibition,[1]; at 1.2 µM,3%
same,growth inhibition,[1]; at 3.7 µM,3%
same,growth inhibition,[1]; at 11.0 µM,-6%
same,growth inhibition,[1]; at 33.0 µM,-1%
same,growth inhibition,[1]; at 100.0 µM,41%
same,growth inhibition,[2]; at 1.2 µM,-2%
same,growth inhibition,[2]; at 3.7 µM,-1%
same,growth inhibition,[2]; at 11.0 µM,-2%
same,growth inhibition,[2]; at 33.0 µM,-1%
same,growth inhibition,[2]; at 100.0 µM,45%
same,growth inhibition,[3]; at 1.2 µM,4%
same,growth inhibition,[3]; at 3.7 µM,-4%
same,growth inhibition,[3]; at 11.0 µM,-4%
same,growth inhibition,[3]; at 33.0 µM,-2%
same,growth inhibition,[3]; at 100.0 µM,-8%
same,growth inhibition,[4]; at 1.2 µM,-3%
same,growth inhibition,[4]; at 3.7 µM,0%
same,growth inhibition,[4]; at 11.0 µM,0%
same,growth inhibition,[4]; at 33.0 µM,0%
same,growth inhibition,[4]; at 100.0 µM,48%
same,growth inhibition,[5]; at 1.2 µM,6%
same,growth inhibition,[5]; at 3.7 µM,3%
same,growth inhibition,[5]; [16],0%
same,growth inhibition,[5]; at 11.0 µM,-5%
same,growth inhibition,[5]; at 33.0 µM,1%
same,growth inhibition,[5]; [17],90% (active)
same,growth inhibition,[5]; at 50.0 µM,95.3% (active)
same,growth inhibition,[5]; at 100.0 µM,40%
same,growth inhibition,[6]; at 1.2 µM,-1%
same,growth inhibition,[6]; at 3.7 µM,-1%
same,growth inhibition,[6]; [16],4%
same,growth inhibition,[6]; at 11.0 µM,-1%
same,growth inhibition,[6]; at 33.0 µM,-1%
same,growth inhibition,[6]; [17],94% (active)
same,growth inhibition,[6]; at 50.0 µM,96.4% (active)
same,growth inhibition,[6]; at 100.0 µM,45%
same,growth inhibition,[7]; at 1.2 µM,5%
same,growth inhibition,[7]; at 3.7 µM,0%
same,growth inhibition,[7]; at 11.0 µM,0%
same,growth inhibition,[7]; at 33.0 µM,6%
same,growth inhibition,[7]; at 100.0 µM,50%
same,growth inhibition,[8]; [16],8%
same,growth inhibition,[8]; [17],96% (active)
same,growth inhibition,[8]; at 50.0 µM,98.2% (active)
same,growth inhibition,[9]; at 1.2 µM,-1%
same,growth inhibition,[9]; at 3.7 µM,-3%
same,growth inhibition,[9]; at 11.0 µM,-6%
same,growth inhibition,[9]; at 33.0 µM,0%
same,growth inhibition,[9]; at 100.0 µM,25%
same,growth inhibition,[10]; [16],4%
same,growth inhibition,[10]; [17],45%
same,growth inhibition,[10]; at 50.0 µM,39%
same,growth inhibition,[11]; at 1.2 µM,-3%
same,growth inhibition,[11]; at 3.7 µM,-3%
same,growth inhibition,[11]; [16],0%
same,growth inhibition,[11]; at 11.0 µM,-6%
same,growth inhibition,[11]; at 33.0 µM,-5%
same,growth inhibition,[11]; [17],85% (active)
same,growth inhibition,[11]; at 50.0 µM,98.4% (active)
same,growth inhibition,[11]; at 100.0 µM,38%
same,growth inhibition,[12]; at 1.2 µM,-2%
same,growth inhibition,[12]; at 3.7 µM,-11%
same,growth inhibition,[12]; at 11.0 µM,-10%
same,growth inhibition,[12]; at 33.0 µM,-1%
same,growth inhibition,[12]; at 100.0 µM,47%
same,growth inhibition,[13]; at 1.2 µM,1%
same,growth inhibition,[13]; at 3.7 µM,-1%
same,growth inhibition,[13]; at 11.0 µM,-2%
same,growth inhibition,[13]; at 33.0 µM,0%
same,growth inhibition,[13]; at 100.0 µM,50%
same,growth inhibition,[14]; at 1.2 µM,-12%
same,growth inhibition,[14]; at 3.7 µM,-14%
same,growth inhibition,[14]; at 11.0 µM,-19%
same,growth inhibition,[14]; at 33.0 µM,-5%
same,growth inhibition,[14]; at 100.0 µM,62%
same,growth inhibition,[15]; [16],6%
same,growth inhibition,[15]; [17],96% (active)
same,growth inhibition,[15]; at 50.0 µM,98.5% (active)
